Assay outcomes as filed in PubChem BioAssay.
Sampled rows, rich in hits. Any-hit rate of the full collection: about 19%.
HT1080 IDH1KD tx = qHTS for induction of synthetic lethality in tumor cells producing 2HG: qHTS for the HT-1080-IDH1KD cell line; HT-1080 IDH1 knockdown viability, ATP luminescence, 48 h; Potency, µM (doses to about 46.1 µM), for inactives: at the highest dose activity, negative = toxicity, hits mostly cytotoxic; 2% of 360,000 active; AID 686971, 2013;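 also: potency is read from the fitted curve at half-maximal effect; 0% = DMSO wells and -100% = cell-free medium wells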
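Assay cells: HT-1080 with IDH1 knockdown, 750 per well, RPMI/5% FBS. Exposure: 48 h at 37 °C following 2 h pre-incubation. Read: CellTiter-Glo luminescence; fitted concentration-response, curve class assigned.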
HT1080-NT tox = qHTS for induction of synthetic lethality in tumor cells producing 2HG: qHTS for the HT-1080-NT fibrosarcoma cell line; HT-1080-NT fibrosarcoma viability, CellTiter-Glo ATP luminescence, 48 h; Potency, µM (titrated, usually from 46.1 µM), without a hit: at the top dose activity, negative = less viability, most hits filed as cytotoxic; 1.6% of 360,000 active;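 also: NT is the 2HG producing partner of a matched IDH1 knockdown line; potency is read from the fitted curve at half-maximal effect; 0% = DMSO-treated cells and -100% = media-only wells without cells; nearly all actives have a fitted effect of over 55% in size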
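Toxicity toward the 2HG-producing NT line was scored as %Activity, normalised to DMSO and no-cell wells, from CellTiter-Glo luminescence after 48 hours' treatment.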
IL1B secr inh = qHTS for Inhibitors of Inflammasome Signaling: IL-1-beta AlphaLISA Primary Screen. 4.7% of 360,000 active. THP-1 LPS/ATP IL-1B secretion, AlphaLISA, 16 h; stronger effect = lower value. AID 743279, 2014. activity change, % at 57.5 µM; in the data active = activity change below about -50%; inconclusive = mostly about -30% to -49%
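THP-1 cells pretreated 1 hr with compounds (up to 57.5 uM final), then stimulated with LPS (250 ng/mL final) plus ATP (1.25 mM final); secreted IL-1B measured by AlphaLISA after 16 hr, decreased signal indicating inhibition.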
DT40 TDP1 CPT = qHTS for Inhibitors of human tyrosyl-DNA phosphodiesterase 1 (TDP1): qHTS in cells in presence of CPT. 12% of 420,000 active. AID 686979, 2013. Potency, µM (titrated, usually from 46.2 µM), for the others: top-dose activity change, negative = growth inhibition, most hits filed as inhibitors. chicken DT40 Tdp1-/-;hTDP1 cells + 20 nM CPT, ATP luminescence, 48 h; also: potency is read from the fitted curve at half-maximal effect; nearly all actives have a fitted effect of over 55% in size
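Cell growth measured by CellTiter-Glo luminescence after a minimum 48 h, 37 C compound exposure with 20 nM CPT in Tdp1-knockout DT40 cells stably expressing hTDP1, seeded 400/well; qHTS titration format.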
TDP1 cell noCPT = qHTS for Inhibitors of human tyrosyl-DNA phosphodiesterase 1 (TDP1): qHTS in cells in absence of CPT; DT40 Tdp1-/- hTDP1 cells, no CPT, ATP luminescence, 48 h; Potency, µM (highest dose often 46.2 µM), without a hit: at the highest dose activity change, negative = growth inhibition, hits mostly inhibitors; 15% of 420,000 active; AID 686978, 2013; also: potency is read from the fitted curve at half-maximal effect; nearly all actives have a fitted effect of over 55% in size
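Camptothecin absent (DMSO only). Human TDP1-complemented DT40 knockout cells, 400 cells/well, 37 °C for minimum 48 hr; ATP measured via CellTiter-Glo, 30 min dark incubation, luminescence.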
An asterisk follows results filed as active; i = inactive; ? = inconclusive; / = no result shown. Unless noted, calls follow the shape of the dose curve; as a rule, active = well fitted curve in the direction sought with a large enough effect; inconclusive = small, poorly fitted or top-dose-only effect, or another doubt; inactive = no such curve, though single readings can be large; an effect the other way counts as inactive or inconclusive. Unless noted, % is scaled to controls: 0 for no effect and ±100 for the full control effect.

SMILES | HT1080 IDH1KD tx | HT1080-NT tox | IL1B secr inh | DT40 TDP1 CPT | TDP1 cell noCPT
O=C(O)c1ccc(C(S(=O)(=O)c2ccccc2)S(=O)(=O)c2ccccc2)cc1 | 7% | 14% | -7 | 11% | -8%
COc1ccccc1CCNC(=O)COc1cccc2c1OC(C)(C)C2 | -1% | 0% | -17 | 11% | 23µM*
O=C(c1ccc2c(c1)OCCO2)N(Cc1cccnc1)c1nc2ccc(Cl)cc2s1 | / | / | / | -16% | -3%
COc1ccc(-c2c(-c3cc(OC)cc(OC)c3)n(C)c3ccc(-c4ccc5[nH]ccc5c4)cc23)cc1 | 4% | -2% | -14 | -19% | -13%
COCC(C)n1c(SCc2cc(=O)n3cc(C)ccc3n2)nc2ccccc2c1=O (centres undefined) | ? | -25% | 5 | ? | 10µM*
COc1cccc2oc3ccc(C#Cc4ccccn4)cc3c(=O)c12 | -4% | 0% | -21 | 12µM* | ?
CC1(C(=O)NS(=O)(=O)c2ccc(Cl)cc2)CCN1C(=O)C1(c2ccc(Cl)cc2)CCC1 (centres undefined) | -18% | -22% | 26 | 21µM* | ?
CCc1ccccc1NC(=O)Nc1cc(C(=O)NCc2cccc(F)c2)ccc1N1CCCC1 | / | / | / | 3.3µM* | 2.6µM*
CCCCN1C(=O)C(O)(c2c(C)[nH]c3ccccc23)c2cc(Br)ccc21 (centres undefined) | / | / | / | 5.8µM* | 4.1µM*
CSc1nc(N)nc(SCCS(=O)(=O)c2ccc(Cl)cc2)c1C#N | 11µM* | ? | ? | 21µM* | 26µM*
Cc1ccc(F)cc1NC(=O)c1sc2ncn(CC(=O)N3CCN(c4ccccn4)CC3)c(=O)c2c1C | 0% | 0% | -5 | 9% | ?
Clc1ccc(-n2nnnc2-c2cnc3ccc(Cl)cc3c2-c2ccccc2)cc1 | 9% | 8% | -14 | ? | ?
N#CCC(=O)c1ccccc1Oc1ccc(Cl)cc1 | 5% | 9% | 10 | 2% | -15%
CN(C)CCCN1c2ccccc2Sc2ccc3ccccc3c21 | ? | -17% | -102* | ? | ?
CCOC(=O)C1(Cc2cccc(OC)c2)CCN(CCO)CC1 | 4% | 6% | 0 | 1% | 0%
CSc1ncc(Cl)c(C(=O)N(Cc2ccccc2Cl)C2CCS(=O)(=O)C2)n1 (centres undefined) | / | / | / | -4% | -11%
C[n+]1ccccc1COc1ccc(C(C)(C)C)cc1 | -23% | -10% | -5 | 2.1µM* | 2.3µM*
CCn1c2ccccc2c2cc([N+](=O)[O-])ccc21 | -15% | 1% | -2 | 9% | -9%
Cc1ccc(CCNC(=O)C2CCN(Cc3nc(-c4ccccc4C)oc3C)CC2)cc1 | / | / | / | 13µM* | 18µM*
CC1(C)CC(=O)C2=C(C1)Oc1ncn(Cc3ccco3)c(=N)c1C2c1ccccc1 (centres undefined) | -18% | -15% | -20 | -19% | -23%
Cc1ccc(S(=O)(=O)N(CC(=O)Nc2ccc(Cl)cc2)C(=O)N2CCN(C)CC2)cc1 | -2% | -8% | -19 | ? | -2%
C[C@@H]1CN([C@H](C)CO)C(=O)CCCn2nncc2CO[C@H]1CN(C)Cc1ccc(C(F)(F)F)cc1 | 9% | 16% | 9 | 4% | -2%
CCN(CC1CCCN(CCc2cccc(F)c2)C1)C(=O)c1ccc(CSC)o1 (centres undefined) | -25% | -5% | -15 | ? | 23µM*
COc1ccc(-c2nc(CCNC(=O)c3ccccc3)cs2)cc1OC | / | / | / | 23µM* | 23µM*
CCOc1ccccc1NC(=O)c1cc(S(=O)(=O)N2CCOCC2)ccc1C | -2% | -7% | i | -25% | -16%
SMILES | HT1080 IDH1KD tx | HT1080-NT tox | IL1B secr inh | DT40 TDP1 CPT | TDP1 cell noCPT
COc1ccccc1/C=N/NC(=O)CNC(=O)c1ccc(S(=O)(=O)N2CCCC2)cc1 | 1% | -2% | -1 | 1% | 0%
CCOc1ccc(S(=O)(=O)c2c[nH]c3ccc(C)cc3c2=O)cc1 | -4% | 0% | 0 | -15% | -5%
O=C(NCCc1nc2ccccc2n1CCCOc1ccccc1)C1CCCCC1 | / | / | / | 10µM* | 11µM*
CCOC(=O)c1ccc(S(=O)(=O)N2CCN(C3CC(=O)N(c4ccccc4C(F)(F)F)C3=O)CC2)cc1 (centres undefined) | 7% | 3% | 15 | -12% | -14%
O=C(Cc1ccc(F)cc1)NC1CC(=O)N(c2ccccc2)C1 (centres undefined) | / | / | / | 6% | 9%
CSCCC(c1nnnn1C1CCCCC1)N1CCN(C/C=C/c2ccccc2)CC1 (centres undefined) | ? | ? | -29 | ? | 21µM*
CC(=O)c1ccc(Nc2cc(C)nc3ccc(C)cc23)cc1 | ? | 21µM* | -104* | ? | ?
Cc1cc(=O)c(C(=O)O)c(C)n1-c1ccccc1 | -7% | 3% | -27 | 2% | 0%
CCSC1(SCC)N=C(N)C2(C#N)C(c3ccccc3)NC(C)=C(C)C12C#N (centres undefined) | 7% | 4% | 8 | 0% | -9%
CC(O)[C@H]1CN=C(N)N1CCc1cc(C(F)(F)F)cc(C(F)(F)F)c1 (some centres undefined) | 2% | -3% | -5 | -5% | -16%
C[C@H](NC(=O)c1ccc(Cl)cc1)C(=O)NNC(=O)c1cccs1 | 5% | 8% | 2 | -6% | 19%
Cn1c(CNC(=O)c2ccco2)nnc1SCCOc1ccccc1 | 6% | 3% | 13 | -1% | 5%
COc1cccc(N2CCN(C(=O)NC3CCCCC3)CC2)c1 | 8% | 1% | -12 | -13% | -28%
Cc1cc(N2CCC(C)CC2)nc2ccc(NC(=O)CCC(=O)N3CCN(c4ccccc4F)CC3)cc12 | / | / | / | 18µM* | 15µM*
O=C(Cn1c(=O)oc2ccccc21)Nc1ccccc1C(F)(F)F | -2% | 0% | 16 | ? | 6.5µM*
CC(=O)N1CCC[C@H]1C(=O)NCC1Cc2cc(-c3cnccn3)cc(Cl)c2O1 (some centres undefined) | / | / | / | -7% | -13%
Cc1nc(C(F)(F)F)ccc1C(=O)N1CCC1(C)C(=O)NS(=O)(=O)c1ccc(C#N)cc1 (centres undefined) | ? | 19% | 0 | -20% | -3%
CC(CCc1ccccc1)NC(=O)CCc1cn(C)c2ccccc12 (centres undefined) | 18% | 25% | -77* | -1% | 18µM*
